High-throughput results (PubChem)
TbPYK inhibitor: blocks Trypanosoma brucei pyruvate kinase; TbPYK enzyme, Kinase-Glo Plus ATP luminescence, 45 min; Potency, µM (doses to about 76.8 µM), hits mostly inhibitors; hit rate 0.12% among 410,000; also: nearly all actives have a fitted effect of over 50% in size
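Assay buffer: 50 mM TEA pH 7.2, 100 mM KCl, 10 mM MgCl2, 0.05% BSA, 0.01% Tween-20. Pyruvate kinase from T. brucei plus substrate met compound, then ADP (130 uM final). Luminescence was read post 45 min RT.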
Sm TGR block: blocks Schistosoma mansoni thioredoxin glutathione reductase. purified TGR, DTNB reduction, TNB absorbance 405 nm. Q962Y6. Potency, µM (highest dose often 114 µM), usual class: inhibitors. AID 485364. hit rate 3% among 360,000; also: nearly all actives have a fitted effect of over 60% in size
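Kinetic colorimetric format: TGR-catalysed, NADPH-driven DTNB reduction monitored via TNB absorbance. Enzyme dispensed at 20 nM; compound exposure 15 min at room temperature before reaction start.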
RE007 growth inh: less growth of the S. pombe RE007 Vpr strain | S. pombe RE007 Vpr strain, BacTiter-Glo ATP luminescence, 24 h | Potency, µM (doses to about 92.2 µM), actives largely listed as inhibitors | hit rate 0.21% among 360,000 | AID 651644; active = well fitted falling curve with a large enough effect; inconclusive = small, poorly fitted or top-dose-only effect; inactive = no such curve, though single readings can be large or run the other way; also: nearly all actives have a fitted effect of over 50% in size
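Fission yeast RE007 carrying one integrated HIV-1 vpr copy, seeded at OD 0.01 in PMG+AL medium with 23 nL pinned compound. Grown 24 h at 30 degrees; viability read by BacTiter-Glo luminescence after 5 min.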
FMDV antiviral: foot and mouth disease virus antiviral activity; FMDV antiviral cell-based qHTS; Potency, µM (series often up to 57.9 µM), actives largely listed as inhibitors; hit rate 1.2% among 410,000; AID 1159524; calls by dose curve; tested in HEK293T cells; also: read-out not given here; nearly all actives have a fitted effect of over 45% in size
Each line names hits and unclear results; the compound was inactive in the other large screens. Shown are actives, neighbours in structure and some others; about 3.7% of the full set was active somewhere. Unless noted, calls follow the shape of the dose curve; as a rule, active = well fitted curve in the direction sought with a large enough effect; inconclusive = small, poorly fitted or top-dose-only effect, or another doubt; inactive = no such curve, though single readings can be large; an effect the other way counts as inactive or inconclusive.

Cn1nc(-c2ccc(OCC(=O)N3CCN(Cc4ccccc4)CC3)cc2)c2ccccc2c1=O	FMDV antiviral 15.8µM
COc1cc(NC(=O)CSc2nc(-c3ccc(C(C)C)cc3)no2)cc(OC)c1	none (no result: RE007 growth inh)
O=C1ON=C(c2cccc([N+](=O)[O-])c2)/C1=C/c1ccc(O)cc1	TbPYK inhibitor inconclusive, Sm TGR block 10µM, FMDV antiviral inconclusive
Cc1ccc(S(=O)(=O)N2CCN(C(=O)/C=C/c3ccco3)CC2)cc1	Sm TGR block 50.1µM
COc1ccccc1CNC(=O)COC(=O)/C=C/c1ccc(OC(F)F)c(OC)c1	none
CCc1cccc(N2C(=O)CS(=O)(=O)C23C(=O)N(Cc2ccccc2)c2ccc(C)cc23)c1 (configuration not stated)	FMDV antiviral inconclusive (no result: RE007 growth inh)
C[C@H](NC(=O)[C@@H]1CCC(=O)N1Cc1ccco1)c1ccccc1	Sm TGR block 50µM
O=C(O)CCc1ccc(-c2ccc(Cl)cc2)n1Cc1ccco1	Sm TGR block 40µM (no result: FMDV antiviral)
CC1(C)Cc2c(C#N)c(NCc3ccco3)nc(-c3ccco3)c2CO1	Sm TGR block 7.9µM
O=C(c1ccc(C(F)(F)F)cc1)N(Cc1cc2ccc(F)cc2nc1N1CCOCC1)C1CC1	none (no result: TbPYK inhibitor, Sm TGR block, RE007 growth inh)
CCC(=O)N1c2ccccc2CC1C(=O)NCCc1ccc(Cl)cc1 (configuration not stated)	none (no result: RE007 growth inh)
O=c1[nH]c2ccccc2n1C1CCN(C(CCc2ccccc2)c2nnnn2C2CCCC2)CC1 (configuration not stated)	FMDV antiviral 35.5µM (no result: Sm TGR block)
CCSc1nnc(C(C)NS(=O)(=O)c2cccc(Cl)c2C)n1C (configuration not stated)	none (no result: TbPYK inhibitor, Sm TGR block, RE007 growth inh)
N#CC1(c2ccccc2)CCCN1C(=O)c1ccc(Br)o1 (configuration not stated)	Sm TGR block 39.8µM
CCN(CC)c1cc(C)nc2nc(-c3ccc(C)cc3)nn12	none (no result: RE007 growth inh)
CCNc1ncc2nc(-c3cc(F)cc(F)c3)c(=O)n(CCc3ccccc3)c2n1	none (no result: TbPYK inhibitor, Sm TGR block, RE007 growth inh)
CC(=O)c1c(C(=O)O)[nH]c(C(=O)O)c1C	Sm TGR block 10µM
CCC1CCCCN1CC(=O)c1c(C)[nH]c2cc(C)ccc12 (configuration not stated)	Sm TGR block 45µM
COC(=O)[C@@H]1[C@@H](C(=O)OC)C2(c3ccccc3-c3ccccc32)N(c2ccc(Cl)cc2)N1C#N	Sm TGR block 2.8µM, FMDV antiviral 3.5µM
CC1CCN(S(=O)(=O)c2ccc(NC(=O)Cc3ccc(S(=O)(=O)N4CCOCC4)s3)cc2)CC1	Sm TGR block 79µM, FMDV antiviral inconclusive
O=C(NC(=S)Nc1ccccc1[N+](=O)[O-])c1ccccc1	Sm TGR block inconclusive
O=[N+]([O-])/C(C(Cl)=C(Cl)Cl)=C(\Nc1ccc(F)cc1)n1cncn1	Sm TGR block 8.9µM (no result: TbPYK inhibitor, RE007 growth inh, FMDV antiviral)
N#Cc1cccc2c1-c1ccccc1/C2=N/NC(N)=O	FMDV antiviral inconclusive
CC(=O)OCC1=C(C(=O)O)N2C(=O)C(NC(=O)c3ccc(COc4c(C)cccc4Cl)o3)C2SC1 (configuration not stated)	Sm TGR block 20µM
C#CCOCCOCCOCCNc1nc(N2CCN(C(=O)[C@H](Cc3ccc(O)cc3)n3cc(CCO)nn3)CC2)nc(N2CCN(C(=O)[C@H](Cc3ccc(O)cc3)n3cc(CCO)nn3)CC2)n1	Sm TGR block 40µM (no result: TbPYK inhibitor, RE007 growth inh, FMDV antiviral)
COC(=O)c1cc(=O)n(-c2ccccc2)c(=Nc2ccccc2)s1	Sm TGR block 39.8µM, FMDV antiviral 12.6µM
CC(C)/C=C1\CC/C(=C\c2cccnc2)C1=O	Sm TGR block 25.1µM, FMDV antiviral 28.2µM
Cc1c(Cl)ccc2c1NC(=O)[C@]21N[C@@H](CCC(N)=O)[C@H]2C(=O)N(c3ccc(F)cc3)C(=O)[C@H]21	Sm TGR block 12.6µM
O=C1C2C3C=CC(C3=C(c3ccccc3)c3ccccc3)C2C(=O)N1CCO (configuration not stated)	FMDV antiviral inconclusive
CCCCc1c(C)c(C#N)c2nc3ccccc3n2c1Cl	Sm TGR block 3.55µM (no result: TbPYK inhibitor, RE007 growth inh, FMDV antiviral)
Cc1ccc2cc3c(NC(=O)c4ccco4)nn(C)c3nc2c1	Sm TGR block 50.1µM
O=C1/C(=C/c2ccco2)Cc2ccccc21	none
Cc1onc(-c2c(F)cccc2Cl)c1C(=O)N1CCSCC1	none
O=C1S/C(=C\c2ccc(N3CCOCC3)o2)C(=O)N1Cc1c(F)cccc1Cl	TbPYK inhibitor 25µM, Sm TGR block 2.8µM (no result: FMDV antiviral)
O=C(Nc1ccc(N2CCN(c3ccc(C(F)(F)F)cn3)CC2)nc1)c1cccs1	FMDV antiviral inconclusive
Cc1ccc(S(=O)(=O)NCCSc2nnnn2-c2ccc(C(N)=O)cc2)cc1	none
COc1cccc(-c2ccc(O)c(CNC(c3ccccc3)c3ccc(Cl)cc3)c2)n1 (configuration not stated)	none (no result: TbPYK inhibitor, Sm TGR block, RE007 growth inh)
COc1ccc(CN2CCCC(n3cc(C(=O)N4CCCCC4)nn3)C2)cc1OC (configuration not stated)	none (no result: TbPYK inhibitor, Sm TGR block, RE007 growth inh)
N#Cc1ccccc1OCC(O)CNCCNC(=O)Nc1ccccc1 (configuration not stated)	none (no result: TbPYK inhibitor, Sm TGR block, RE007 growth inh)
CCOc1cc(/C=C2/NC(=O)N(Cc3ccccc3F)C2=O)ccc1O	Sm TGR block inconclusive
O=C(NCc1ccccc1)c1ccc2c(c1)N(Cc1ccccc1F)C(=O)c1ccccc1S2=O (configuration not stated)	none (no result: RE007 growth inh)
Cc1ccc(N2C(=O)CC(Sc3ccccc3C(=O)O)C2=O)cc1C (configuration not stated)	Sm TGR block 4µM, RE007 growth inh 14µM
COc1ccc(Cl)cc1/C=C1/C(=O)ON=C1C	Sm TGR block inconclusive, FMDV antiviral 31.6µM
Cc1cc(C(=O)NCC2CCC3(CCN(Cc4ccccc4C)CC3)O2)n(C)n1 (configuration not stated)	none (no result: TbPYK inhibitor, Sm TGR block, RE007 growth inh)
CCC(COC)NC(=O)c1cnn(-c2ncc3c(n2)-c2ccccc2CCC3)c1C (configuration not stated)	none (no result: TbPYK inhibitor, Sm TGR block, RE007 growth inh)
CCCc1cc(-n2ccnc2C)n2c(nc3ccccc32)c1C#N	none (no result: Sm TGR block)
CCN(CC(=O)Nc1ccc(Br)cc1)CC(=O)Nc1cc(C)on1	Sm TGR block 50µM
COc1cccc(NC2c3ccccc3C(=O)N2Cc2ccco2)c1 (configuration not stated)	Sm TGR block 40µM
NC(=O)C1CCN(C2=C(Cl)C(=O)c3ccccc3C2=O)CC1	Sm TGR block 0.447µM, FMDV antiviral 22.4µM
Oc1cc(-c2cccs2)cc2c1OCCN(Cc1cn[nH]c1-c1ccc(Cl)cc1)C2	none (no result: TbPYK inhibitor, Sm TGR block, RE007 growth inh)
CC(=O)OCC1=C(C(=O)O)N2C(=O)[C@@H](N)[C@@H]2SC1	none (no result: Sm TGR block, RE007 growth inh, FMDV antiviral)
CCN(C(=O)Cn1cnc2c1c(=O)n(C)c(=O)n2C)c1ccccc1C	none (no result: RE007 growth inh)
Cc1nnc(SCC2=C(C(=O)O)N3C(=O)C(NC(=O)COc4ccc(F)cc4)C3SC2)s1 (configuration not stated)	Sm TGR block 14.1µM
CC(=O)C(=Cc1ccc(O)cc1)C(C)=O	Sm TGR block 44.7µM (no result: RE007 growth inh)
CC(C)CN1C(=O)CC(Sc2ccccc2C(=O)O)C1=O (configuration not stated)	Sm TGR block inconclusive
CC(=O)Nc1ccc(C2C(=O)c3ccccc3C2=O)cc1	FMDV antiviral 20µM
